Inconclusive results are not listed. The source made the active and inactive calls. Rule for the calls: active = hit-call score of the fitted dose curve at least 0.9, where 1 is the maximum; inconclusive = response in the unintended direction; inactive = score below 0.9.
experiment: TOX21_PR_BLA_Followup_Agonist_viability: Viability Assessment in the Tox21 HEK293 Progesterone Receptor (PR) Agonism Beta-lactamase Follow-Up Assay (AID 2283935);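 note: signal loss means lower viability so actives are cytotoxic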
Procedure: TOX21_PR_BLA_Followup is a secondary assay for specificity for the TOX21_PR_BLA_Agonist assay. To differentiate true PR agonists from cytotoxic substances, this follow up assay is multiplexed with a cell viability assay. The compounds were also tested for auto fluorescence that may interfere with the biological target readout resulting in potential false positives and/or negatives. To identify the compounds that stimulate PR signaling, a PR-UAS-bla GripTite cell line i.e. PR-UAS-bla HEK293T (Invitrogen, Carlsbad, CA, USA) containing a beta-lactamase reporter gene under the control of an UAS response element was used to screen Tox21 10K compound library. The cytotoxicity of the Tox21 compound library against the PR-bla cell line was tested in parallel by measuring the cell viability using CellTiter-Glo assay in the same wells. TOX21_PR_BLA_Followup_Agonist_viability is a component of the TOX21_PR_BLA_Followup_Agonist assay. This component measures cell viability using the CellTiter-Glo Luciferase-coupled ATP quantitation.TOX21_PR_BLA_Followup_Agonist_viability used a type of viability reporter where loss-of-signal activity can be used to understand changes in the cell viability. Furthermore, this assay endpoint can be referred to as a secondary readout, because this assay has produced multiple assay endpoints where this one serves a viability function. To generalize the intended target to other relatable targets, this assay endpoint is annotated to the cell cycle intended target family, where the subfamily is cytotoxicity.
Assay Protocol: PR-UAS-bla HEK293T cells were dispensed at 3,000 cells/5 uL of assay medium containing 2% charcoal stripped FBS per well into black wall/clear-bottom 1536-well plates using a Multidrop Combi (ThermoFisher Scientific, Waltham, MA) dispenser. After the assay plates were incubated at a 37C and 5% CO2 for 6 hr, 23 nL of compounds dissolved in DMSO, positive controls or DMSO only was transferred to the assay plate by a Pintool station (Kalypsys, San Diego, CA). The plates were incubated at 37C and 5% CO2 for 16 hr. Then 1 uL of LiveBLAzer B/G FRET substrate was added using a Flying Reagent Dispenser (FRD, Aurora Discovery, San Diego, CA), the plates were incubated at room temperature for 2 hours, and fluorescence intensity was measured by an Envision plate reader (PerkinElmer, Shelton, CT). For cell viability readout that measures cytotoxicity, 4 uL/well of CellTiter-Glo reagent was added into the assay plates using a FRD. After 30 min incubation at room temperature, the luminescence intensity in the plates was measured using a ViewLux (PerkinElmer) plate reader.

Row | SMILES | outcome | AC50
1 | C[C@]12CCC(=O)C=C1CC[C@@H]1[C@@H]2C(=O)C[C@@]2(C)[C@H]1CC[C@]2(O)C(=O)CO | inactive | –
2 | Nc1ccc(-c2ccc(F)cc2)cc1 | inactive | –
3 | C[C@]12C=CC(=O)C=C1CC[C@@H]1[C@@H]2[C@@H](O)C[C@@]2(C)[C@H]1CC[C@]2(O)C(=O)CO | inactive | –
4 | CC(=O)[C@H]1[C@H](C#N)C[C@H]2[C@@H]3CC=C4C[C@@H](O)CC[C@]4(C)[C@H]3CC[C@@]21C | inactive | –
5 | C#CC1(O)CC[C@H]2[C@@H]3CCC4=CCCC[C@@H]4[C@H]3CC[C@@]21C (stereo not given in full) | inactive | –
6 | CCC(=O)Oc1ccc(/C(CC)=C(\CC)c2ccc(OC(=O)CC)cc2)cc1 | inactive | –
7 | COc1ccc(C(Cl)=C(c2ccc(OC)cc2)c2ccc(OC)cc2)cc1 | inactive | –
8 | CCOC(=O)c1ccccc1C(=C1C=C(Br)C(=O)C(Br)=C1)c1cc(Br)c(O)c(Br)c1 | inactive | –
9 | Cc1ccc(C(C)c2ccc(C)c(C)c2)cc1C | inactive | –
10 | CC(C)(c1cc(Br)c(OCCO)c(Br)c1)c1cc(Br)c(OCCO)c(Br)c1 | – | 32.2 µM (active)

Reference: PubChem BioAssay (EPA / NIEHS)
